Records with an inconclusive call do not appear. Calls of active or inactive are those of the source. Unless noted, the call rests on the fitted dose curve.
What was measured:
[1] = Nuclear factor erythroid 2-related factor 2/antioxidant responsive element (Nrf2/ARE) small molecule agonists: qHTS cell viability counter screen in human keratinocytes (AID 1919968; active means well fitted curve in the direction sought with a large enough effect in the repeat runs; an effect the other way counts as inactive or inconclusive; further: nearly all actives have a fitted effect of over 55% in size)
How it was run: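 KeratinoSens cells (HaCaT keratinocytes stably carrying an ARE-luciferase reporter) were seeded at 1,500 cells/well and rested 5 h at 37 C/5% CO2. They were then exposed to compounds in DMSO for 23 h. Viability was read by CellTiter-Fluor fluorescence after 1 h.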

[2] = target: Gonadotropin-releasing hormone receptor (Homo sapiens) (UniProt P30968); test: Human gonadotropin-releasing hormone receptor (GnRHR) small molecule agonists, calcium flux assay in GnRHR-HEK293 cells (AID 1920063); further: nearly all actives have a fitted effect of over 35% in size
How it was run: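 HEK293 cells stably expressing human GnRHR were plated 18 h at 37 °C, loaded with calcium dye 1 h at 37 °C, then given compound in agonist mode; fluorescence (Ex/Em 480/540) read kinetically for 3 min at 1 s intervals.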

[3] = target: KiSS-1 receptor (Homo sapiens) (UniProt Q969F8); test: Human kisspeptin (KISS1R) small molecule agonists, calcium flux assay in KISS1R-HEK293 cells (AID 1920064; active means well fitted curve in the direction sought with a large enough effect in the repeat runs; an effect the other way counts as inactive or inconclusive)
How it was run: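 HEK293 cells stably expressing human KISS1R were plated 18 h at 37 °C, loaded with calcium dye for 1 h at 37 °C, then given compound by pin tool. Fluorescence (Ex/Em 480/540) was read kinetically for 3 min.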

[4] = G protein-coupled receptor (GPCR) small molecule agonists, calcium flux assay: HEK293 wild type cell line counter screen (AID 1920065)
How it was run: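 Cells were plated and cultured 18 h at 37 C/5% CO2, then loaded with calcium dye for 1 h at 37 C. Compounds in DMSO were pin-transferred in agonist mode, and fluorescence (Ex/Em 480/540) was read kinetically for 3 min at 1 s intervals.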

[5] = p53 small molecule agonists, cell-based qHTS assay with human liver microsomes: qHTS cell viability counter screen (AID 1963579); further: nearly all actives have a fitted effect of over 45% in size
How it was run: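 p53RE-bla cells, 4,000/well, dosed 5 hours after plating, with human liver microsomes (0.5 mg/mL final) plus NADPH (0.5 mg/mL final), 16 hours at 37 C. Viability read as CellTiter-Glo luminescence after 30 min at room temperature.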

[6] = p53 small molecule agonists, cell-based qHTS assay with rat liver microsomes: qHTS cell viability counter screen (AID 1963580); further: nearly all actives have a fitted effect of over 45% in size
How it was run: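 Intracellular ATP, by CellTiter-Glo luminescence, defines viability. HCT-116 p53RE-bla cells, 4,000 per well, were compound-treated in the presence of rat liver microsomes and NADPH for 16 h at 37 C.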

[7] = p53 small molecule agonists, cell-based qHTS assay: qHTS cell viability counter screen (AID 1963581); further: nearly all actives have a fitted effect of over 45% in size
How it was run: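 p53RE-bla HCT-116 cells were exposed to compounds for 16 h at 37 C; after the beta-lactamase FRET read in the same wells, CellTiter-Glo was added and luminescence (intracellular ATP) read after 30 min at room temperature.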

[8] = target: 5-hydroxytryptamine receptor 2A (Homo sapiens) (UniProt P28223); test: 5-hydroxytryptamine receptor 2A (HTR2A) small molecule antagonists, cell-based qHTS assay (AID 1963586); further: nearly all actives have a fitted effect of over 45% in size
How it was run: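 Antagonist-mode intracellular calcium assay: DOI (4 nM) added after 5 min compound pre-incubation at room temperature to dye-loaded HTR2A-CHO cells. Fluorescence followed for 3 min, sampled every second.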

[9] = target: 5-hydroxytryptamine receptor 2A (Homo sapiens) (UniProt P28223); test: 5-hydroxytryptamine receptor 2A (HTR2A) small molecule agonists, cell-based qHTS assay (AID 1963587); further: nearly all actives have a fitted effect of over 30% in size
How it was run: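 Kinetic calcium-flux fluorescence (2 min, 1 sec intervals) after compound addition in agonist mode. HTR2A-CHO cells were cultured 18 h, then dye-loaded 1 h at 37 C.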

[10] = target: Muscarinic acetylcholine receptor M1 (Homo sapiens) (UniProt P11229); test: Cholinergic receptor muscarinic 1 (CHRM1) small molecule antagonists, cell-based qHTS assay (AID 1963588); further: nearly all actives have a fitted effect of over 40% in size
How it was run: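 CHRM1-CHO calcium-flux assay, antagonist mode. Cells were seeded 18 h, dye-loaded 1 h at 37 C and given compound for 5 min at RT, then acetylcholine was added at 50nM. FDSS fluorescence was read 3 min; 15 concentrations, three runs.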

[11] = target: Muscarinic acetylcholine receptor M1 (Homo sapiens) (UniProt P11229); test: Cholinergic receptor muscarinic 1 (CHRM1) small molecule agonists, cell-based qHTS assay (AID 1963589); further: nearly all actives have a fitted effect of over 35% in size
How it was run: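 CHO cells stably expressing human CHRM1, seeded 18 h at 37 C/5% CO2, dye-loaded 1 h at 37 C, then given compound in agonist mode; intracellular calcium fluorescence read kinetically at 1 s intervals. Fifteen concentrations, three independent runs.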

[12] = cAMP Responsive Elements (CRE) small molecule agonists, cell-based qHTS assay (AID 1963590)
How it was run: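 CRE-bla HEK 293T cells in DMEM with 10% dialyzed FBS, NEAA, pyruvate and 25 mM HEPES were plated 18 h at 37 C/5% CO2, then exposed to compounds in DMSO for 3 h before LiveBLAzer B/G FRET substrate addition.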

[13] = target: Beta-2 adrenergic receptor (Homo sapiens) (UniProt P07550); test: Adrenergic beta2 receptor (ADRB2) small molecule antagonists, cell-based qHTS assay (AID 1963592); further: series mostly up to about 92 µM; nearly all actives have a fitted effect of over 50% in size
How it was run: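 Cells (CHO, stable ADRB2 overexpression) incubated 18-20hr at 37C; compounds added from DMSO; agonist mix (1nM isoproterenol, 100uM IBMX, 25uM Ro-20-1724) added; 0.5hr RT; d2-cAMP and anti-cAMP-cryptate added; 1hr RT; 665/615 nm read.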

[14] = target: D(2) dopamine receptor (Homo sapiens) (UniProt P14416); test: Dopamine D2 receptor (DRD2) small molecule antagonists, cell-based qHTS assay (AID 1963595; active means well fitted inhibition curve with a large enough effect in the signal ratio in the repeat runs, with a control signal flat; the % refers to the signal ratio)
How it was run: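 HTRF cAMP read-out at 665 and 620 nm emission (340 nm excitation). Antagonist mode: compounds were tested against 12 nM quinpirole in DRD2-HEK293 cells, with 200 nM NKH477 raising cAMP and 0.1 mM Ro20-1724 blocking its breakdown.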

[15] = cAMP Responsive Elements (CRE) small molecule antagonists, cell-based qHTS assay (AID 1963591; active means well fitted inhibition curve with a large enough effect in the signal ratio in the repeat runs, not every such curve was filed as active; the % refers to the signal ratio)
How it was run: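 CRE-bla HEK293T cells were plated 18 h at 37 °C/5% CO2, pinned with compound in DMSO, then stimulated with NKH477 at 0.25 uM final for 3 h. LiveBLAzer B/G FRET substrate was added and plates incubated 2 h at room temperature.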

[16] = target: D(2) dopamine receptor (Homo sapiens) (UniProt P14416); test: Dopamine D2 receptor (DRD2) small molecule agonists, cell-based qHTS assay (AID 1963594); further: nearly all actives have a fitted effect of over 35% in size
How it was run: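 cAMP accumulation in DRD2-HEK293 cells measured by HTRF after 1 h detection; compounds added 10 min before NKH477 (200nM […]) forskolin-analogue stimulation, 30 min at room temperature, with Ro20-1724 present at 0.1 mM final.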

[17] = p53 small molecule agonists, cell-based qHTS assay (AID 1963582; active means well fitted activation curve with a large enough effect in the signal ratio in the repeat runs, not every such curve was filed as active; the % refers to the signal ratio)
How it was run: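 p53RE-bla beta-lactamase reporter cells rested 5 h at 37 C/5% CO2, then received compounds in DMSO by pin transfer and were incubated 16 h at 37 C. LiveBLAzer B/G FRET substrate was loaded for 2 h at room temperature before fluorescence reading.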

Measured: Potency

Beta-2 adrenergic receptor (Homo sapiens), sequence (P07550 whole entry, looked up): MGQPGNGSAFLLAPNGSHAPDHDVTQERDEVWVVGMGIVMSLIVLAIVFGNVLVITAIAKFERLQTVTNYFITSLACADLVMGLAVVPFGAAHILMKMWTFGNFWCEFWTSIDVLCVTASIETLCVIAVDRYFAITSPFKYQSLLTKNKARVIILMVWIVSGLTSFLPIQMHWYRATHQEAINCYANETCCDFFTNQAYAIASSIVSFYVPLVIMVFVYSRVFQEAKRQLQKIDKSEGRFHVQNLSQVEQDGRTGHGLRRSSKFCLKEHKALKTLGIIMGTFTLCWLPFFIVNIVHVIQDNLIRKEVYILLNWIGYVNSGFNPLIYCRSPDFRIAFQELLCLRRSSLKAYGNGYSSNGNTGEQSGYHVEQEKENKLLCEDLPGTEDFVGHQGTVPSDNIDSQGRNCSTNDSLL
KiSS-1 receptor (Homo sapiens), sequence (Q969F8 whole entry, looked up): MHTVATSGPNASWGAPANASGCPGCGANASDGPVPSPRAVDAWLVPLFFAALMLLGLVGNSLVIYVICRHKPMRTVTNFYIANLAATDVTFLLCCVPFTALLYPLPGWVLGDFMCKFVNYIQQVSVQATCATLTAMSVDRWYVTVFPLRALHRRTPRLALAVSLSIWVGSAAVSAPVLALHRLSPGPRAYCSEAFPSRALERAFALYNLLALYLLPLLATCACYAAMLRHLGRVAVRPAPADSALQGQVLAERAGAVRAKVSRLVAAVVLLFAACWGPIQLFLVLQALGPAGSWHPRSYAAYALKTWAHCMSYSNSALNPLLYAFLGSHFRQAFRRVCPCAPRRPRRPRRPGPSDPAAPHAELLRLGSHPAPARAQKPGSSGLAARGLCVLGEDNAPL
5-hydroxytryptamine receptor 2A (Homo sapiens), sequence (P28223 whole entry, looked up): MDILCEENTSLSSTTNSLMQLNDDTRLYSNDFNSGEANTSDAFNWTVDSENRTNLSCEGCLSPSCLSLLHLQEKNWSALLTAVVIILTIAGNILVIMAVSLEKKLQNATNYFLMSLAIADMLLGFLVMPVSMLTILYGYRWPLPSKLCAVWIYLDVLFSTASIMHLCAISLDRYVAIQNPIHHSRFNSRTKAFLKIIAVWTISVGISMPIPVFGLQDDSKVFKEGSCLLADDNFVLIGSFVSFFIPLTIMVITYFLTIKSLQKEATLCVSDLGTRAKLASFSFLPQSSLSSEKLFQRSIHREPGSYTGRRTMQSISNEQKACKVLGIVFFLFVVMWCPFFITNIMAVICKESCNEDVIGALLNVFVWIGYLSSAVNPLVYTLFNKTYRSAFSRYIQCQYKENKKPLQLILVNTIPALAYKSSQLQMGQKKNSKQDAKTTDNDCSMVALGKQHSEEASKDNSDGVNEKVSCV
D(2) dopamine receptor (Homo sapiens), sequence (P14416 whole entry, looked up): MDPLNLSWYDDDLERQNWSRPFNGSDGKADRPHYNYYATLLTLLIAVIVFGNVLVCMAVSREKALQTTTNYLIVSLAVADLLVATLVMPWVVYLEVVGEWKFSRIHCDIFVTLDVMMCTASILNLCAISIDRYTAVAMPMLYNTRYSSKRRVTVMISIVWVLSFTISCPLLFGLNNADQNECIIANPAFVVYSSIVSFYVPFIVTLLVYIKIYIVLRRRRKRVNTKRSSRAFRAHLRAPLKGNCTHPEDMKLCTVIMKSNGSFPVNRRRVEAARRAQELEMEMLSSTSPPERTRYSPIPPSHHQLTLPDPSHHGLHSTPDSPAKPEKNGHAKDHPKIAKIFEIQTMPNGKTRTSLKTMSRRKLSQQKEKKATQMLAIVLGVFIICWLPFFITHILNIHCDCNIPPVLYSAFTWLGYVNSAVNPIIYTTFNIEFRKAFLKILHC
Muscarinic acetylcholine receptor M1 (Homo sapiens), sequence (P11229 whole entry, looked up): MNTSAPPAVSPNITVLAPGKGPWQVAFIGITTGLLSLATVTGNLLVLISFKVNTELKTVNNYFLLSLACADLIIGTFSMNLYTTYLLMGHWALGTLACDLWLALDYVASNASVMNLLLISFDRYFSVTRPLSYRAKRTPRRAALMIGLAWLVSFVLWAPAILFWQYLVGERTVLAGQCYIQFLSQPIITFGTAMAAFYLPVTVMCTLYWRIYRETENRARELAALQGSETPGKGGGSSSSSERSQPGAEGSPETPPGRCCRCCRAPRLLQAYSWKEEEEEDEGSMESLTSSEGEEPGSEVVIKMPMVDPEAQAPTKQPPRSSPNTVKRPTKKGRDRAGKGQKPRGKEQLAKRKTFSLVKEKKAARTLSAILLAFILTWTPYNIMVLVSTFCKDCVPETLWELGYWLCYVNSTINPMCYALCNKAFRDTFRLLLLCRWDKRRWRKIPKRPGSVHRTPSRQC
Gonadotropin-releasing hormone receptor (Homo sapiens), sequence (P30968 whole entry, looked up): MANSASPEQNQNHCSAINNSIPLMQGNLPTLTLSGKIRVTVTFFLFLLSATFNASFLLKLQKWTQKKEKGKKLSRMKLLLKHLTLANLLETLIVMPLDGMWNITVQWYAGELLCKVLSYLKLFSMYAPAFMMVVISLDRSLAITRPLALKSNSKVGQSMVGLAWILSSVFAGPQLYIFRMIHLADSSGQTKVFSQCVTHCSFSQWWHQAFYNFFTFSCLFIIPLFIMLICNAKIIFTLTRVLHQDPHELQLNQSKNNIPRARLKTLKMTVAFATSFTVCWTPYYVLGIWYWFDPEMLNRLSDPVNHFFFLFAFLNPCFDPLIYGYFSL

Nc1c(Cl)c(Cl)c(Cl)c(Cl)c1Cl
not listed: [15] | [16] | [17]
inactive: all other assays above

O=[N+]([O-])[O-].[Tl+]
not listed: [6] | [16] | [17]
inactive: all other assays above

O=[N+]([O-])C(Br)(CO)CO
not listed: [9] | [14] | [15] | [16] | [17]
inactive: all other assays above

Fc1ccc(C2(Cn3cncn3)OC2c2ccccc2Cl)cc1 (stereo not given)
not listed: [10] | [15] | [17]
inactive: all other assays above

CNC(=O)O/N=C(\C)SC
not listed: [7]
inactive: all other assays above
